Measurements reported in PubChem BioAssay (NCI).
About 83,000 compounds went through this panel and 20% of them were active in at least one assay; those are over-represented in the sample as a whole.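 Percent growth is the endpoint: 0 to 100 indicates growth inhibition (40 means 60% inhibition), 0 means no net growth, and negative values indicate cell death.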 Unmarked numbers belong to inactive results. Calls of active or inactive are those of the source. The calls were made as follows: active = growth percent below 10; inactive = the rest.

Columns and labels:
Test in all cases: NCI-60 one-dose screen, 48 h (100 = growth as untreated, 0 = no growth, -100 = all killed)
Conditions in all cases: 10 µM unless noted
HCT-15 colon = system: HCT-15 colon
HT29 colon = system: HT29 colon
SNB-75 CNS = system: SNB-75 CNS
SNB-19 CNS = system: SNB-19 CNS
U251 CNS = system: U251 CNS
PC-3 prostate = system: PC-3 prostate
SK-MEL-5 melanoma = system: SK-MEL-5 melanoma
UACC-62 melanoma = system: UACC-62 melanoma
LOX IMVI melanoma = system: LOX IMVI melanoma
SK-MEL-28 melanoma = system: SK-MEL-28 melanoma

Row | SMILES | growth (HCT-15 colon) | growth (HT29 colon) | growth (SNB-75 CNS) | growth (SNB-19 CNS) | growth (U251 CNS) | growth (PC-3 prostate) | growth (SK-MEL-5 melanoma) | growth (UACC-62 melanoma) | growth (LOX IMVI melanoma) | growth (SK-MEL-28 melanoma)
1 | CNC(=O)c1ccccc1Nc1nc(Nc2ccc3c(c2OC)CCC[C@H](N2CCN(CCO)CC2)C3)ncc1Cl | 0.498% (active) | -44.3% (active) | -5.43% (active) | 18.8% | -19.4% (active) | 22.9% | -92.4% (active) | -45% (active) | -89.6% (active) | -77.1% (active)
2 | Nc1c2c(c(O)c3c1=C(CO)C=N3)=NCCS2 | -87.1% (active) | -20.9% (active) | -79.2% (active) | -93.7% (active) | -91.5% (active) | -51.8% (active) | -99.1% (active) | -79.9% (active) | -89.5% (active) | -79% (active)
3 | NC(=O)Nc1cc(-c2cccc(F)c2)sc1C(=O)N[C@H]1CCCNC1 | -10.6% (active) | -24% (active) | -89.8% (active) | -26.7% (active) | -62% (active) | 16.2% | -27.5% (active) | -21.1% (active) | -75.2% (active) | 14.2%
4 | Clc1nc(Cl)c2ncn(C/C=C\Cn3cnc4c(Cl)nc(Cl)nc43)c2n1 | -44.7% (active) | -65.9% (active) | -25.7% (active) | 9.97% (active) | -56.5% (active) | -57.6% (active) | -81.5% (active) | -72.7% (active) | -80.1% (active) | -19% (active)
5 | Cc1csc(-c2nnc(Nc3ccc(Oc4ncccc4-c4ccnc(N)n4)cc3)c3ccccc23)c1 | 37.6% | 10.1% | 61.9% | 43.3% | 37.7% | 59.9% | 54.1% | 21.1% | 25.7% | 18.9%
6 | N#Cc1c(-c2ccc(C(F)(F)F)cc2)cc(NCC2CCS(=O)(=O)CC2)n2c1nc1ccccc12 | 86.2% | 75.7% | 52.5% | 83.5% | 83.2% | 63.4% | 77.7% | 80.8% | 77.5% | 95.8%
7 | Cc1cc(-c2cc(O)ccc2Cl)cc2nnc(Nc3ccc(OCCN4CCCC4)cc3)nc12 | -78.5% (active) | -57.1% (active) | -90.8% (active) | -64.4% (active) | -74.5% (active) | -80.5% (active) | -84.9% (active) | -77.7% (active) | -63.9% (active) | -72.3% (active)
8 | OCCNC(=S)Nc1ccc(-c2nc(N3C[C@H]4CC[C@@H](C3)O4)c3cccn3n2)cc1 | 13% | 20.1% | -30.4% (active) | 0.975% (active) | 7.99% (active) | 9.91% (active) | -34.8% (active) | -36.5% (active) | 1.79% (active) | -5.35% (active)
9 | O=C(O)C1(Cc2cccc(Nc3nccs3)n2)CCC(Oc2cccc(Cl)c2F)CC1 (stereo not given) | 70.7% | 62.8% | 95.5% | 75.4% | 60.8% | 71.3% | 70.3% | 61.8% | 74.6% | 88.4%
10 | C#Cc1cccc(Nc2ncnc3cc(OCCOC)c(OCCOC)cc23)c1 | 39.3% | 53.2% | 71.6% | 79.8% | 68.8% | 73.4% | 77.1% | 50.9% | 47.2% | 86.8%
11 | C/C=C/C=N/NC(=S)Nc1ccccc1 | 99% | 106% | 80.8% | 102% | 88.4% | 88.2% | 104% | 89.5% | 88.6% | 97.5%
12 | CC(N)C(Cc1ccc(Cl)cc1)c1ccc(Cl)cc1 (stereo not given) | 69.3% | -21.9% (active) | 48.6% | 82.4% | 5.91% (active) | 37.5% | 90.1% | 92.4% | 74.3% | 62.6%
13 | CNC(=O)c1c(C)oc2cc(Oc3ncnc4cc(OC)c(OC)cc34)ccc12 | 109% | 98.4% | 58.2% | 97.5% | 58.9% | 84.9% | 121% | 104% | 96.5% | 119%
14 | CNc1ncc2cc(-c3cc(NC(=O)NCCC(C)(C)C)c(F)cc3C)c(C)nc2n1 | 19% | 3.91% (active) | -16.9% (active) | 23.6% | 16% | 49.1% | 23.6% | -7.93% (active) | -34.1% (active) | -6.47% (active)
15 | CCN1/C(=C/C=C/c2n(-c3ccccc3)c3ccc(-c4nc5ccccc5s4)cc3[n+]2CC)N(c2ccccc2)c2ccc(-c3nc4ccccc4s3)cc21 | 14.9% | 10.8% | 18.6% | 24.7% | 4.79% (active) | 16.2% | -59.2% (active) | 30.5% | 1.77% (active) | -8.49% (active)
16 | CCCc1cc2cc(-n3nc(C)c4c3CC(C)(C)CC4=O)cc(NC3CCC(O)CC3)c2c(=O)[nH]1 (stereo not given) | 23.6% | 8.7% (active) | 49.4% | 40% | 25.6% | 33% | 15.8% | 14.1% | -18.4% (active) | 36.4%
17 | Cn1c(=O)c(F)c(Nc2ccc(I)cc2F)c2c(=O)n(C[C@@H](O)CO)cnc21 | 54.6% | 7.51% (active) | 62.7% | 42.6% | 31.4% | 68.4% | 36.3% | 0.259% (active) | 15.3% | 0.0364% (active)
18 | CCCCOc1nc2cc(Cl)ccc2cc1/C=C/c1cc(/C=C/c2cc3ccc(Cl)cc3nc2OCCCC)n(-c2ccccc2)n1 | 112% | 88.9% | -17.4% (active) | 69.9% | 43.2% | 86.3% | 106% | 72.7% | 86.2% | 112%
19 | CC(C)OP(=O)(CCC(=O)c1c[nH]c2ccccc12)OC(C)C | 104% | 97.2% | 82.6% | 104% | 90.1% | 73.2% | 110% | 97% | 96.2% | 121%
20 | Cc1ccc(-c2nc3ccc(Cl)cn3c2NC2CCCCC2)o1 | 66.8% | 48.4% | 83.5% | 97.4% | 86.8% | 45.4% | 66.4% | 72.4% | 103% | 100%
21 | Clc1ccc(C(Cn2ccnc2)OCc2ccsc2Cl)c(Cl)c1 (stereo not given) | 42.5% | 30% | 56.4% | 68.4% | 54.7% | 31.1% | 31.2% | 41.9% | 43.7% | 77.2%
22 | O=C(COc1ccc(/C=C2\Cc3ccc(Cl)cc3C2=O)cc1)Nc1nccs1 | 98.5% | 108% | 86.6% | 83.8% | 108% | 96% | 99.3% | 95.3% | 93% | 122%
23 | O=C(NO)c1ccc(Cn2c(=O)n(CCc3ccccc3)c(=O)c3ccccc32)cc1 | 28.6% | 42.3% | 54.3% | 45.2% | 23.8% | 20.3% | 34.8% | 3.79% (active) | 12.9% | 13.4%
24 | Cc1nn(-c2nc3ccccc3[nH]2)c2c1C(c1ccc(O)cc1)CC(=O)N2 (stereo not given) | 70.6% | 83.9% | 27.8% | 84.1% | 76.4% | 77.7% | 85.3% | 84.9% | 85.2% | 80.4%
25 | CC(C)NC[C@@H](C(=O)N1CCN(c2ncnc3c2[C@H](C)C[C@H]3O)CC1)c1ccc(Cl)cc1 | 71.2% | 27.4% | 8.53% (active) | 26.7% | 28.4% | 33% | 72.4% | 44.6% | 66.8% | 55.6%
26 | O=C(NOCCO)c1ccc2cncn2c1Nc1ccc(I)cc1F | 66.7% | 9.38% (active) | 81.1% | 57.8% | 40.4% | 81% | 47% | 3.07% (active) | 19.9% | 3.91% (active)
27 | COc1c(OCCCN2CCOCC2)ccc2c3n(c(=NC(=O)c4cnc(N)nc4)nc12)CCN3 | 14.9% | 3.56% (active) | -19.2% (active) | 10.8% | 10.1% | 12% | -48.7% (active) | -48.9% (active) | -41.9% (active) | -7.18% (active)
